Compound activity from PubChem.
B2AR arrestin: agonists driving beta-arrestin recruitment to human beta2-adrenergic receptor. P07550. beta-arrestin recruitment to beta2AR, cell-based reporter. Potency, µM (series often up to 46.1 µM), without a hit: top-dose activation, actives largely listed as activators. 0.02% of 330,000 active. AID 492947;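 further: 0% = DMSO controls and full agonism = EC100 isoproterenol or metaproterenol; nearly all actives have a fitted effect of over 65% in size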
Target sequence (P07550 whole entry, looked up): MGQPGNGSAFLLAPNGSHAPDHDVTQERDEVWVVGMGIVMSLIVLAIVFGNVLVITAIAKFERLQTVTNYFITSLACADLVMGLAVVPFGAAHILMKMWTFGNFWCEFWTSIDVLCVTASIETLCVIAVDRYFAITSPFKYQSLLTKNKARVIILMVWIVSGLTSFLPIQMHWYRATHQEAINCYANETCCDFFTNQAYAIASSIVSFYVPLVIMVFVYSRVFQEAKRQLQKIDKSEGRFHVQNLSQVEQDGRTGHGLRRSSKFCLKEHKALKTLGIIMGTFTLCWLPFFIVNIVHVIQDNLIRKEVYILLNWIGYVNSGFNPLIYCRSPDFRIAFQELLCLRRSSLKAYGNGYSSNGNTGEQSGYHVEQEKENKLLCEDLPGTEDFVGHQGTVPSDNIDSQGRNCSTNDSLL
NPSR antagonist: neuropeptide S receptor (human) antagonism, cAMP. AID 1461. Potency, µM (series often up to 38.3 µM), without a hit: at the highest dose activity change, negative = inhibition, actives largely listed as inhibitors. CHO-NPSR cells, cAMP TR-FRET, antagonist mode. 1% of 220,000 active; further: nearly all actives have a fitted effect of over 50% in size
Gal4-VP16 FLuc: inhibits Gal4-VP16 luciferase reporter, ROR gamma counter-screen; Drosophila S2 Gal4-VP16 UAS-luciferase, luminescence, 20 h; Potency, µM (series often up to 53.6 µM), inactives show at the top dose activity, negative = inhibition, hits mostly inhibitors; 3.5% of 310,000 active; AID 2546;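 further: Gal4-VP16 expression switched on by copper sulfate through the metallothionein promoter; nearly all actives have a fitted effect of over 50% in size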
RORgamma inh: ROR gamma (mouse) transcription inhibition; Drosophila S2 Gal4-RORgamma UAS-luciferase reporter, 20 h; Potency, µM (doses to about 53.6 µM), inactives show top-dose activity change, negative = inhibition, actives largely listed as inhibitors; AID 2551; 5.4% of 310,000 active; further: nearly all actives have a fitted effect of over 60% in size
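Using a luciferase readout, inhibitors were identified by reduced reporter activity in Drosophila cells coexpressing a copper-inducible Gal4–ROR gamma fusion and UAS-driven Photinus luciferase, incubated 20 hr after 700 uM copper sulfate.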
Numbers without * were called inactive; [ ] = dose if it differs, or a comment. A selection: hits, their analogues and other compounds. The true share with any hit is near 5.7%. The call rests on the fitted dose curve; in most records, active means well fitted curve in the direction sought with a large enough effect; inconclusive means small, poorly fitted or top-dose-only effect, or another doubt; inactive means no such curve, though single readings can be large; an effect the other way counts as inactive or inconclusive. Unless noted, on the % scale 0 is the no-effect control and ±100 the full control effect; potency means the concentration at half of the fitted maximal effect.

What do the screens show for `O=C(CN1C(=O)NC(c2ccccc2)(c2ccccc2)C1=O)NCC(=O)Nc1ccc(F)cc1`?
B2AR arrestin: 0.0%

What do the screens show for `CC1CC(C)(C)NC(=S)N1CCC(=O)NCCc1ccc(Cl)cc1` (stereo not given)?
B2AR arrestin: 0.2%; NPSR antagonist: -19.6%; Gal4-VP16 FLuc: 7.94µM*; RORgamma inh: 1.58µM*

Results for C/C(=N\NC(=O)CCC(=O)Nc1ccccc1)c1cccs1 ?
B2AR arrestin: -2.0%; NPSR antagonist: 8.1%; Gal4-VP16 FLuc: 6.0%; RORgamma inh: 32.5%

Results for O=C(NC(=C(Cl)Cl)S(=O)(=O)c1ccc(Cl)cc1)c1ccccc1 ?
B2AR arrestin: 0.4%; NPSR antagonist: -39.6%; Gal4-VP16 FLuc: inconclusive; RORgamma inh: inconclusive

What do the screens show for `CC(=O)c1nc(N2C(=O)CC(Cc3ccccc3)C2=O)sc1C` (stereo not given)?
B2AR arrestin: -0.2%; NPSR antagonist: 33.9%; Gal4-VP16 FLuc: inconclusive; RORgamma inh: 1.5%

Results for CC1CC(C)(C)NC(=S)N1CCCC(=O)Nc1ccccc1F (stereo not given) ?
B2AR arrestin: -1.0%; NPSR antagonist: -3.8%; Gal4-VP16 FLuc: -12.1%; RORgamma inh: 17.8µM*

What do the screens show for `O=C(OCC(=O)N1CCCc2ccccc21)c1cncc(Br)c1`?
B2AR arrestin: -0.5%; NPSR antagonist: -6.6%[46.1 µM]; Gal4-VP16 FLuc: 1.12µM*; RORgamma inh: inconclusive

What do the screens show for `O=C(COC(=O)Cc1ccsc1)Nc1ccc(Br)cc1F`?
B2AR arrestin: 0.0%

What do the screens show for `CCC(=O)c1ccc(OCc2ccccc2)c(OC)c1`?
B2AR arrestin: -0.4%; NPSR antagonist: 10.3%; Gal4-VP16 FLuc: 23.0%; RORgamma inh: inconclusive

How did CC(C)CC(=O)NC(NC(=S)Nc1sc2c(c1C#N)CCCC2)C(Cl)(Cl)Cl (stereo not given) do in these assays?
B2AR arrestin: 0.5%; NPSR antagonist: -28.7%[46.1 µM]; Gal4-VP16 FLuc: inconclusive; RORgamma inh: 10µM*

How did CCCc1cc(Nc2ccccc2)n2ncnc2n1 do in these assays?
B2AR arrestin: 0.1%; Gal4-VP16 FLuc: -5.9%; RORgamma inh: 10.0%

What do the screens show for `C=CCSc1nnc(NC(=O)C23CC4CC(CC(NC(C)=O)(C4)C2)C3)s1`?
B2AR arrestin: 0.4%; Gal4-VP16 FLuc: 12.6µM*; RORgamma inh: 1.5%

What do the screens show for `Cc1cccc(N=c2oc3cc(O)ccc3cc2C(N)=O)c1`?
B2AR arrestin: -1.0%; NPSR antagonist: -12.6%[46.1 µM]; Gal4-VP16 FLuc: 14.1µM*; RORgamma inh: 11.2µM*

Results for COc1ccc(/C=N/NC(=O)c2c(Br)cnn2C)c2ccccc12 ?
B2AR arrestin: -0.6%; Gal4-VP16 FLuc: 2.82µM*; RORgamma inh: 20µM*

Results for CCOc1ccc(C(=O)Nc2cc(C)on2)cc1 ?
B2AR arrestin: 0.0%; NPSR antagonist: -22.0%[46.1 µM]; Gal4-VP16 FLuc: inconclusive; RORgamma inh: inconclusive

What do the screens show for `CCCn1c(C(O)c2ccc(OC)cc2)nc2ccccc21` (stereo not given)?
B2AR arrestin: -0.4%; NPSR antagonist: -1.5%[46.1 µM]; Gal4-VP16 FLuc: 0.1%; RORgamma inh: 7.6%

What do the screens show for `Cc1nc2cc(N3CCN(C)CC3)c(NC(=O)Cc3ccccc3)cc2c(=O)n1Cc1ccccc1`?
B2AR arrestin: -0.4%; NPSR antagonist: 0.1%[46.1 µM]; Gal4-VP16 FLuc: inconclusive; RORgamma inh: 7.08µM*

How did c1nc2nc(Nc3ccc(N4CCOCC4)cc3)nc(NC3CCCCC3)c2[nH]1 do in these assays?
Gal4-VP16 FLuc: inconclusive; RORgamma inh: -96.1%

Results for CSc1ccccc1NC(=O)CN(C)C(=O)C1CC(=O)N(C(C)c2ccccc2)C1 (stereo not given) ?
B2AR arrestin: -1.2%

What do the screens show for `CN(C)S(=O)(=O)Oc1ccc(C(=O)Nc2cccc(Cl)c2)cc1`?
B2AR arrestin: -0.3%; NPSR antagonist: -18.4%; Gal4-VP16 FLuc: 12.6µM*; RORgamma inh: inconclusive

How did Cc1cccc(C)c1NC(=O)c1c(-c2ccccc2)noc1C do in these assays?
B2AR arrestin: 0.2%; NPSR antagonist: -2.9%[46.1 µM]; Gal4-VP16 FLuc: 10.0%; RORgamma inh: 10µM*

Results for CCOc1ccc(NC(=S)NC(=O)c2ccco2)cc1 ?
B2AR arrestin: inconclusive; NPSR antagonist: 2.4%; Gal4-VP16 FLuc: inconclusive; RORgamma inh: 6.31µM*

What do the screens show for `Cc1ccc(Nc2ccc(C(=O)NC3CCCCC3)cn2)cc1`?
B2AR arrestin: 0.3%; NPSR antagonist: -7.4%; Gal4-VP16 FLuc: -29.2%; RORgamma inh: -24.9%

How did COc1ccc(/C=N/NC(=O)c2cccnc2)c2ccccc12 do in these assays?
B2AR arrestin: -1.5%; Gal4-VP16 FLuc: -19.1%; RORgamma inh: 1.26µM*

Results for COc1cc2c3nnc(-c4ccc(F)cc4)c-3cn(Cc3ccccc3)c2cc1OC ?
B2AR arrestin: 0.1%; NPSR antagonist: -2.3%[46.1 µM]; Gal4-VP16 FLuc: 7.08µM*; RORgamma inh: 11.2µM*

Results for Oc1ccc2c(c1)OCC1(O)Cc3cc(O)c(O)cc3C21 (stereo not given) ?
Gal4-VP16 FLuc: 5.62µM*; RORgamma inh: 0.708µM*

Results for CCc1ccc(-c2cc(C)no2)cc1S(=O)(=O)N1CCN(c2cc(C)ccc2C)CC1 ?
B2AR arrestin: -0.4%; Gal4-VP16 FLuc: -9.6%; RORgamma inh: -20.4%

How did O=c1[nH]n(-c2cccc3cccnc23)c(=O)c2ccccc12 do in these assays?
B2AR arrestin: -0.1%; NPSR antagonist: -6.8%[46.1 µM]; Gal4-VP16 FLuc: -12.7%; RORgamma inh: -87.0%

Results for Cc1cnc(CNc2nc(-c3ccc(N(C)C)cc3)nc3ccccc23)cn1 ?
Gal4-VP16 FLuc: 11.2µM*; RORgamma inh: inconclusive

How did S=C(NCCNC(=S)Nc1ccccc1)Nc1ccccc1 do in these assays?
B2AR arrestin: 0.5%; Gal4-VP16 FLuc: -0.2%; RORgamma inh: -37.4%[1.91 µM]

Results for CCCCC(=O)NC(=S)Nc1cccc(NC(=O)CC)c1 ?
B2AR arrestin: -0.2%; NPSR antagonist: -5.0%[46.1 µM]; Gal4-VP16 FLuc: -5.2%; RORgamma inh: inconclusive

How did Cc1ccc2nc(-c3ccccc3)c(CN3CCSCC3)n2c1 do in these assays?
B2AR arrestin: -0.1%; NPSR antagonist: -33.5%; Gal4-VP16 FLuc: -4.8%; RORgamma inh: 15.8µM*

What do the screens show for `CC(=O)OCC1=C(C(=O)O)N2C(=O)[C@@H](NC(=O)CSc3ccncc3)[C@@H]2SC1`?
Gal4-VP16 FLuc: 2.0%[17 µM]; RORgamma inh: 0.5%[16.9 µM]

What do the screens show for `Cc1ccc(OCC(=O)Nc2ccncc2)c(C)c1`?
B2AR arrestin: 0.3%; Gal4-VP16 FLuc: 15.8µM*; RORgamma inh: 3.9%

Results for COC(=O)Cn1c(CN2CCc3ccccc3C2)nc2c1c(=O)n(C)c(=O)n2C ?
B2AR arrestin: -0.3%; NPSR antagonist: -4.7%[46.1 µM]; Gal4-VP16 FLuc: 5.62µM*; RORgamma inh: 5.8%

What do the screens show for `CC(O)CNCCOc1ccccc1OCc1ccccc1` (stereo not given)?
B2AR arrestin: -0.5%; NPSR antagonist: -14.6%; Gal4-VP16 FLuc: 6.8%; RORgamma inh: -12.4%

How did COc1ccc(Cn2c3nc4ccccc4nc3c3c(=O)n(Cc4ccco4)cnc32)cc1 do in these assays?
B2AR arrestin: 0.0%; NPSR antagonist: inconclusive; Gal4-VP16 FLuc: inconclusive; RORgamma inh: 10µM*
